This is an account of results in PubChem BioAssay (NCATS).

Inconclusive results are not listed. The source made the active and inactive calls. Unless noted, calls come from the whole dose curve; as a rule, active = well fitted curve in the direction sought with a large enough effect; inconclusive = small, poorly fitted or top-dose-only effect, or another doubt; inactive = no such curve, though single readings can be large; an effect the other way counts as inactive or inconclusive.

Experiment [1] deals with Transient receptor potential cation channel subfamily V member 1 (Homo sapiens) (UniProt Q8NER1). Kind of experiment: HTS Assay for Compounds that Act as Enhancers of the Vanilloid Receptor 1 (AID 488979). Note: 0% is about no effect. A digest of the protocol: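 TRPV1-expressing cells loaded with Fluo-8 calcium dye; compounds added and calcium influx read kinetically for 3 min (agonist phase), then capsaicin at EC20 added and read 2 min more for enhancement. Fluorescence ex 480/em 520 nm.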

For experiment [2], the target named is Thyrotropin receptor (Homo sapiens) (UniProt P16473). Put plainly: qHTS Assay for Antagonists of the Thyroid Stimulating Hormone Receptor (AID 488980). Note: series mostly up to about 58 µM; 0% is about no effect. The method, boiled down:
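Inhibition of TSH-stimulated cAMP accumulation was quantified by homogeneous time-resolved FRET in TSHR-transfected HEK293 cells. Agonist: TSH, 4 nM final (EC80).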
Background: qHTS replaces the single test concentration by a dilution series.

Experiment [3] deals with D(1A) dopamine receptor (Homo sapiens) (UniProt P21728). Kind of experiment: HTS Assay for Allosteric Agonists of the Human D1 Dopamine Receptor: Primary Screen for Potentiators (AID 488982). Note: 0% is about no effect. A digest of the protocol:
(§1)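 Tetracycline-induced HEK293 T-REx cells force-coupled to calcium signalling were incubated overnight at 30 C and dye-loaded at room temperature. Calcium flux over 180 s after compound addition flagged agonists; a further 180 s read after EC20 dopamine flagged potentiators.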

The target is the same in experiment [4]. Kind of experiment: HTS Assay for Allosteric Agonists of the Human D1 Dopamine Receptor: Primary Screen for Antagonists (AID 488983).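 Note: calcium flux response to an EC80 dopamine challenge measured with no-wash dye; % is set by controls: 0 for no effect and ±100 for the full control effect; nearly all actives have a fitted effect of over 65% in size.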 A digest of the protocol:
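Cells are induced with tetracycline and incubated overnight at 30 C, then loaded with calcium dye for 30 to 90 minutes at room temperature. Compound addition is followed by a 180 s read, then an EC80 dopamine addition and another 180 s read.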

A short description of experiment [5]: Validation screen for small molecules that induce genotoxicity in human embryonic kidney (HEK293T) cells expressing luciferase-tagged ELG1 (AID 493106). Note: 0% is about no effect. A digest of the protocol:
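Luminescence from an ELG1-luciferase fusion serves as the read-out, rising when genetic stress elevates ELG1 protein. HEK293T reporter cells (2,000 per well) received 23 nL compound, incubated 16 hr at 37 °C, then ONE-Glo for 30 min at room temperature.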

For experiment [6], the target named is ATPase family AAA domain-containing protein 5 (Homo sapiens) (UniProt Q96QE3). Kind of experiment: Validation screen for small molecules that inhibit ELG1-dependent DNA repair in human embryonic kidney (HEK293T) cells expressing luciferase-tagged ELG1 (AID 493107).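 Note: cells co-treated with the DNA-damaging agent 5-fluorouridine alongside compound; series mostly up to about 46 µM; % is set by controls: 0 for no effect and ±100 for the full control effect; inhibitors lower the ELG1-luciferase luminescence signal; nearly all actives have a fitted effect of over 70% in size.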 A digest of the protocol:
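Luminescence from ONE-Glo, developed 30 min at room temperature, served as read-out of ELG1-luciferase levels. Beforehand, reporter HEK293T cells received 5-fluorouridine plus test compound for 16 hr at 37 °C.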

For experiment [7], the target named is Thyrotropin-releasing hormone receptor (Homo sapiens) (UniProt P34981). Kind of experiment: qHTS for Small Molecule Agonists and Allosteric Enhancers of Human TRH Receptor: Validation Screen for Agonists (AID 493127;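 active = calcium activation more than 3 SD above the typical response in the agonist read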;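 note: intracellular calcium rise by fluo-8 fluorescence before TRH EC20 addition; 0% is about no effect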). The conditions noted are these: TRH receptor agonist cell assay; at 2 µM; stronger effect = higher value. The method, boiled down: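 Cells 2000/well, 10% FCS, 18 h 33.5C/5% CO2 → fluo-8 Ca dye, RT 30 min–1.5 h → FDSS baseline 10 × 1 s → compound added → 230 cycles (1 s/cycle) agonist mode. TRH controls.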

A short description of experiment [8]: Nrf2 qHTS screen for inhibitors: Validation (AID 493153; active = well fitted inhibition curve with a large enough effect in the main read-out, with a control signal flat, not every such curve was filed as active). Particulars: Potency: luciferase luminescence; viability change: measured here: cytotoxicity max response. The method, boiled down:
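Luminescence from an ARE-firefly luciferase reporter in A549 cells gives Nrf2 inhibition; an earlier CellTiter-Fluor fluorescent read flags cytotoxicity. Cells in 5% FBS OPTI-MEM received compound dilution series for 18-24 h at 37°C.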

Experiment [9] is described as follows: qHTS for Inhibitors of Cell Surface uPA Generation: Validation Assay (AID 493164). Note: 0% is about no effect. The method, boiled down: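 RAW 264.7 cells (4000/well) were plated overnight, then exposed for 18 h at 37 C, 5% CO2 to compounds in a 7-point 1:5 titration (2.45 nM–38.3 uM final). Intracellular ATP was read by ATP-Lite luminescence.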
The target of experiment [10] is Galactokinase (Homo sapiens) (UniProt P51570). Kind of experiment: qHTS Validation Assay for Inhibitors of Human Galactokinase (GALK) (AID 493189). Note: 0% is about no effect. The method, boiled down: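 Enzyme activity is inferred from ATP consumption: human GALK phosphorylates galactose (100 uM) using 35 uM ATP for 1 h at room temperature, and luciferase-based Kinase-Glo Plus reports unconsumed ATP.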
Sequence of Galactokinase (Homo sapiens) (P51570 whole entry, looked up): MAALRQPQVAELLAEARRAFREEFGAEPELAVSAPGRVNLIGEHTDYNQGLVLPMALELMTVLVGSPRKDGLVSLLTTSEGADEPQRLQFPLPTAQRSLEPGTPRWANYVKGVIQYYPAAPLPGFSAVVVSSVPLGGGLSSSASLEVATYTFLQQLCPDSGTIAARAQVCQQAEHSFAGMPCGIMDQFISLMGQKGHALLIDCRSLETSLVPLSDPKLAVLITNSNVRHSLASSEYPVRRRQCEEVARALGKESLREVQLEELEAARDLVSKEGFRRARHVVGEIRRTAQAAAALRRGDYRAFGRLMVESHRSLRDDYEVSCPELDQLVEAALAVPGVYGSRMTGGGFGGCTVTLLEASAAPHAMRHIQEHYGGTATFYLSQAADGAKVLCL

A short description of experiment [11]: Validation screen for small molecules that induce DNA re-replication in SW480 colon adenocarcinoma cells (AID 504364). Note: 0% is about no effect. A digest of the protocol:
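250 cells/well; compound pinned in; 48 hr, 37 C, 5% CO2; Hoechst added, 40 min; nuclear fluorescence imaged, 405 ex / 500-530 em; re-replication scored as increase in high-intensity nuclei.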

Experiment [12] deals with Peptidyl-prolyl cis-trans isomerase NIMA-interacting 1 (Homo sapiens) (UniProt Q13526). Put plainly: qHTS Validation Assay to Find Inhibitors of Pin1 (AID 504536; active = well fitted inhibition curve with a large enough effect in the polarisation, with a control signal flat, not every such curve was filed as active; the % refers to the polarisation;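 note: 0% = full Pin1 enzyme wells and -100% = no-enzyme wells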). A digest of the protocol: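 Fluorescence polarization competition: compounds (titration) displace HiFluor-488-labeled Pin1-1b peptide from Pin1 (0.3 uM final) in pH 7.5 HEPES buffer with DTT, 10 min at room temperature; %Activity normalized to no-enzyme wells, curves fitted.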
Sequence of Peptidyl-prolyl cis-trans isomerase NIMA-interacting 1 (Homo sapiens) (Q13526 whole entry, looked up): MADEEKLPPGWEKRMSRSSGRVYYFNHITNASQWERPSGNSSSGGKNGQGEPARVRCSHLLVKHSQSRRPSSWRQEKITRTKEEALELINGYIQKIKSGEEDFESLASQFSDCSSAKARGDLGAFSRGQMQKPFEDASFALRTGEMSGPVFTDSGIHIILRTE

Experiment [13] has as its target Ubiquitin carboxyl-terminal hydrolase 1 (Homo sapiens) (UniProt O94782). Kind of experiment: Inhibitors of USP1/UAF1: Pilot qHTS (AID 504865).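 Note: rhodamine fluorescence freed from ubiquitin-rhodamine substrate followed over time; top concentration of the series differs between compounds; % is set by controls: 0 for no effect and ±100 for the full control effect; nearly all actives have a fitted effect of over 35% in size.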 A digest of the protocol: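 Enzyme-free wells gave the negative control, while test wells held 1nM USP1/UAF1 preincubated with compound for 15 min at room temperature. Ub-Rho at 150nM final started the reaction, and fluorescence at 480/540 nm was recorded kinetically.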

Experiment [14] in a line: qHTS for Inhibitors of ATXN expression: Validation of Cytotoxic Assay (AID 588349). Note: % is set by controls: 0 for no effect and ±100 for the full control effect. The method, boiled down: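 Read-out: ATP-based luminescence (CellTiter Glo) reflecting viability of HEK293 cells after 72 hr incubation at 37 degrees C with a concentration series of each compound.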
The nature of experiment [15]: qHTS for Inhibitors of ATXN expression: Validation (AID 588378). Note: series mostly up to about 57 µM; % is set by controls: 0 for no effect and ±100 for the full control effect; nearly all actives have a fitted effect of over 75% in size. The method, boiled down: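 After a 2 h attachment and 24 h compound incubation, HEK293-ATXN2-FFLuc wells are read for fluorescence at 405 nm excitation/525 nm emission as a viability measure, then for Bright-Glo luminescence reflecting ATXN2 expression.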
Experiment [16] deals with D(1A) dopamine receptor (Homo sapiens) (UniProt P21728). Kind of experiment: HTS Assay for Allosteric Agonists of the Human D1 Dopamine Receptor: Primary Screen for Agonists (AID 488981). Note: 0% is about no effect. A digest of the protocol: as §1
Sequence of D(1A) dopamine receptor (Homo sapiens) (P21728 whole entry, looked up): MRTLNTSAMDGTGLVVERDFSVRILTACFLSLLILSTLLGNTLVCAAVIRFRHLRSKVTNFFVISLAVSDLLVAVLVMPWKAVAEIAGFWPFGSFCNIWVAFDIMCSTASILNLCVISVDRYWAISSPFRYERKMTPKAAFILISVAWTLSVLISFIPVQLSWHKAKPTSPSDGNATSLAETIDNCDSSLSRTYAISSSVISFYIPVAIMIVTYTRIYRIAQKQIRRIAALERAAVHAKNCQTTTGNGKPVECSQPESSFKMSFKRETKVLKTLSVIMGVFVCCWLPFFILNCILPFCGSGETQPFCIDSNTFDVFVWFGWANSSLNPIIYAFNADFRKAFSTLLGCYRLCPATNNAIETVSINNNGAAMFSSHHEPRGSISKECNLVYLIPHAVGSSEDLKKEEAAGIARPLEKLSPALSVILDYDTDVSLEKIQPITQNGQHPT
The target of experiment [17] is Phosphoglycerate kinase, glycosomal (Trypanosoma brucei brucei) (UniProt P07378). Put plainly: qHTS Validation Assay to Find Inhibitors of Phosphoglycerate Kinase (AID 504547).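 Note: control wells lack PGK and mark full inhibition.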 A digest of the protocol:
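Substrate/PGK mix plus compound; reaction started with GAPDH (100nM final) to form 1,3-BPG; 60 min RT; Kinase-Glo Plus 10 min; luminescence. TEA 100mM pH 7.6, MgCl2 5mM, Tween-20 0.01%.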

Experiment [18] addresses phosphoglycerate mutase (Leishmania major) (UniProt Q4Q090). Kind of experiment: qHTS Validation Assay to Find Inhibitors of Phosphoglycerate Mutase (AID 504548).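 Note: end-point luminescence from Kinase-GloPlus after the PGAM reaction; series mostly up to about 58 µM; % is set by controls: 0 for no effect and ±100 for the full control effect.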 The conditions noted are these: Potency: inhibition qHTS. A digest of the protocol:
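L. major PGAM (1.25nM final) was added to substrate buffer and pinned compound, incubated 45 minutes at room temperature, then Kinase-GloPlus added; luminescence read after 10 minutes. Buffer: 100 mM TEA pH 7.6, 5 mM MgCl2, 0.01% Tween-20.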

Sequence of Thyrotropin receptor (Homo sapiens) (P16473 whole entry, looked up): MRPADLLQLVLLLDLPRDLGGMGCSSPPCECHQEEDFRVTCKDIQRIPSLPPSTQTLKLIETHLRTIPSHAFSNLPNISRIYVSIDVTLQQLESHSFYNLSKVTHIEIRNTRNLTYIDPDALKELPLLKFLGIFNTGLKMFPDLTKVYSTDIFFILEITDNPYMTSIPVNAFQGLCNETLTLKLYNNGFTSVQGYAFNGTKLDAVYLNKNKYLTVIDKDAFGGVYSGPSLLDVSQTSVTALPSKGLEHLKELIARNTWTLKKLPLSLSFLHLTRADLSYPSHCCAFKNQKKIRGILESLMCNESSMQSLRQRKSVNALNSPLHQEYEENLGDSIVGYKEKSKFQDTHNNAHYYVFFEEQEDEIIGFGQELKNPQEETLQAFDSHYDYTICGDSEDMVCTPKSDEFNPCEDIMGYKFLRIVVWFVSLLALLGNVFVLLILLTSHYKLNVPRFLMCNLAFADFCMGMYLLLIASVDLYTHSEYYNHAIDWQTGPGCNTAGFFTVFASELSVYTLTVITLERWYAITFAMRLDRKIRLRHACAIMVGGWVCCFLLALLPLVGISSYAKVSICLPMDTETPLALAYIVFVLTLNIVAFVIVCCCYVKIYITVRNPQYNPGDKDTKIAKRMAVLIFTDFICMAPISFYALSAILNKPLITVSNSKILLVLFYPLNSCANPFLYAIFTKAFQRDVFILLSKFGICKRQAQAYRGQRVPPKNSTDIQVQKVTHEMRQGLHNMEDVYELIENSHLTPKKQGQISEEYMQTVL
Sequence of phosphoglycerate mutase (Leishmania major) (Q4Q090 1-553): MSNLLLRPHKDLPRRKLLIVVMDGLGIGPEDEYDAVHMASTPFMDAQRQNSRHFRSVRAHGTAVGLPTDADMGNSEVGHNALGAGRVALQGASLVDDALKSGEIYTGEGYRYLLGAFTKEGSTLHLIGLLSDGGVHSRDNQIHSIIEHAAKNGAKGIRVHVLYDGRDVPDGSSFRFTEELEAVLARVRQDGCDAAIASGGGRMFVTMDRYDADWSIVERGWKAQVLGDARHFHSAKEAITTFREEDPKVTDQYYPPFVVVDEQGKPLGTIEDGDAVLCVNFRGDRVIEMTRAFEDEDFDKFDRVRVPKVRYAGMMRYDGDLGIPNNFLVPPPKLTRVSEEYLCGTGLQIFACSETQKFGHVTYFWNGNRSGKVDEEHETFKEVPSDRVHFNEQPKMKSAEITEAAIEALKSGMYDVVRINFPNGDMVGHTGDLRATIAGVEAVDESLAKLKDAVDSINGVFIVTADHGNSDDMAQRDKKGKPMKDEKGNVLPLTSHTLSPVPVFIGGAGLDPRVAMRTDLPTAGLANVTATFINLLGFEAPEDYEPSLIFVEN
Sequence of ATPase family AAA domain-containing protein 5 (Homo sapiens) (Q96QE3 whole entry, looked up, the tested form may be a part): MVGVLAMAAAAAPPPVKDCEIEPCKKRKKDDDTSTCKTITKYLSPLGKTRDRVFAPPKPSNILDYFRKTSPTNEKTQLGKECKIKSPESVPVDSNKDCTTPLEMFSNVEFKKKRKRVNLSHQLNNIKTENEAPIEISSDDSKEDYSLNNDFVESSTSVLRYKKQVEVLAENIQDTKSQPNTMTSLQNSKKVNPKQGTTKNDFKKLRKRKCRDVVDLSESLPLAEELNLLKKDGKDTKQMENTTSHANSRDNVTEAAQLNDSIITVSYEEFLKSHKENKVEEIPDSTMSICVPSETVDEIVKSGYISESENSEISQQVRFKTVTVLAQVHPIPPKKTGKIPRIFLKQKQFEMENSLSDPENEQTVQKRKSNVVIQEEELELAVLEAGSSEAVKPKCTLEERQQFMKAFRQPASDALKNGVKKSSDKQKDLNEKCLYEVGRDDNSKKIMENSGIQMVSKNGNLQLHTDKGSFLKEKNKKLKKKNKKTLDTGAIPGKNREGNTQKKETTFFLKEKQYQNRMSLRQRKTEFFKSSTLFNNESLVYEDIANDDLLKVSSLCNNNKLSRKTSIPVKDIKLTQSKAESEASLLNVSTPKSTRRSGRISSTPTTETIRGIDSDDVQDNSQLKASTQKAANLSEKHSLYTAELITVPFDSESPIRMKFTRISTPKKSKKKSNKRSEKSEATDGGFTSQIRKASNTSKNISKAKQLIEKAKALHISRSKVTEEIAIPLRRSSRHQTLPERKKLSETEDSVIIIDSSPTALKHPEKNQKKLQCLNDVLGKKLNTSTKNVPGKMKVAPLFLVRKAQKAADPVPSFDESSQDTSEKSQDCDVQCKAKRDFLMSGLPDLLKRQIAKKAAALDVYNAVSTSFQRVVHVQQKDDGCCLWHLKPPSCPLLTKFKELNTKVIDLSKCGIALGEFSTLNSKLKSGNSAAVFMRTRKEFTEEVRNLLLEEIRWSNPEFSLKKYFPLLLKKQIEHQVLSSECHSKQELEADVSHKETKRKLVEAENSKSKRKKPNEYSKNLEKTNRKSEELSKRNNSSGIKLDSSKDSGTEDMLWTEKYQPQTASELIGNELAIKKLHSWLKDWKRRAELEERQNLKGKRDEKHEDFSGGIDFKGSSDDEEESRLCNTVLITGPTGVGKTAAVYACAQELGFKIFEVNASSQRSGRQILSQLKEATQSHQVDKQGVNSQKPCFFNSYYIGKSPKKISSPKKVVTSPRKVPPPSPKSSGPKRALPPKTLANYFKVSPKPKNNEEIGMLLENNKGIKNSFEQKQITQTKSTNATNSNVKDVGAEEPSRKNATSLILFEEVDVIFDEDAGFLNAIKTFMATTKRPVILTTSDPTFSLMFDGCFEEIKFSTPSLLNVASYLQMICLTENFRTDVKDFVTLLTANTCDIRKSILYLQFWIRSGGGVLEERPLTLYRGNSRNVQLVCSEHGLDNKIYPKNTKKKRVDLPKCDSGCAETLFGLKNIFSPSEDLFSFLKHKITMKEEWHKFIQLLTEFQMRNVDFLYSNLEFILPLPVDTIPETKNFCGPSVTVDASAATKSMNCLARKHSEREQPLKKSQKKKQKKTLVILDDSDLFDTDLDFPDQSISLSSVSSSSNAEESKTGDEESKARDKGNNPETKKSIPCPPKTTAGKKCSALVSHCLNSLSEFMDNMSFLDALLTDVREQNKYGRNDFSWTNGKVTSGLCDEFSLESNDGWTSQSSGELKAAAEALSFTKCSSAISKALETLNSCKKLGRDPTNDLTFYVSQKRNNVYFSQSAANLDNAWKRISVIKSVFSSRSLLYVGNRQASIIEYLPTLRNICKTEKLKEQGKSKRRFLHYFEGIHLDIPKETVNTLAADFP
Sequence of Ubiquitin carboxyl-terminal hydrolase 1 (Homo sapiens) (O94782 whole entry, looked up): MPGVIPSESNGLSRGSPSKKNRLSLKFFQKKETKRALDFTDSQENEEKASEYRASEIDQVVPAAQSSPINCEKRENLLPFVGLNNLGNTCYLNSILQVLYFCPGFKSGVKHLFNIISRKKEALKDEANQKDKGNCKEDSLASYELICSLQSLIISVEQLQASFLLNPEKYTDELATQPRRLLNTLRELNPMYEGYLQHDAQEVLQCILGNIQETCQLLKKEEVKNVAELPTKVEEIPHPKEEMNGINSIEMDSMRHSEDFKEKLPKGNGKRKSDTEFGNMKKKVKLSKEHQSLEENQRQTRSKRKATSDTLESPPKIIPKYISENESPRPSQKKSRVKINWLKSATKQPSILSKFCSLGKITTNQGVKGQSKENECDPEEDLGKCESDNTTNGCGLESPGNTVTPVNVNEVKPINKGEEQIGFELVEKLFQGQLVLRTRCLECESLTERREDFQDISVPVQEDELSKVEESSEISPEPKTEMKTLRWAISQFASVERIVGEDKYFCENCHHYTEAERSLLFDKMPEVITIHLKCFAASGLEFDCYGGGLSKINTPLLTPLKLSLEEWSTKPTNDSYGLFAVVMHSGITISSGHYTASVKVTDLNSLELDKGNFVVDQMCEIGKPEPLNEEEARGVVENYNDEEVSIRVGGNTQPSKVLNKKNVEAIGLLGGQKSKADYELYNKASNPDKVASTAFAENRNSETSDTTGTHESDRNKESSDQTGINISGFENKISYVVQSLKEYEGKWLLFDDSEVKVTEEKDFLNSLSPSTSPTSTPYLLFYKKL

`N#Cc1cc2nc(O)c(O)nc2cc1[N+](=O)[O-]`: the result in experiment [1], in [2] and in [9] was inactive. In addition, the Potency entry in experiment [3], in experiment [4], in experiment [5], in [6], in experiment [8] and in experiment [10] was “inactive” in each case. Also, the Potency result in experiment [11], in experiment [12], in [13], in experiment [14] and in experiment [15] was “inactive” throughout. For the same compound, the activation in experiment [7] was -2.94% (inactive). For the same compound, the viability change in [8] was -8.54%.
Turning to `NC(Cc1cccc(-c2ccccc2CP(=O)(O)O)c1)C(=O)O` (stereo not drawn), the result in experiment [1] and in experiment [2] was inactive. The Potency result in experiment [16], in experiment [4], in experiment [5], in experiment [8], in experiment [10] and in [11] was “inactive” in each case. In addition, the Potency entry in experiment [12], in experiment [17], in experiment [18], in [13] and in experiment [15] was “inactive” in each case. Further, in experiment [7], the activation was 1.31% (inactive). The viability change in experiment [8] stood at 0.913%.
On to `O=C(O)C1=CCCNC1`, for which the outcome in experiment [1], in [2] and in experiment [9] was inactive. Besides, the Potency entry in experiment [16], in [4], in experiment [6], in [8], in experiment [10] and in experiment [12] was “inactive” throughout. Moreover, the Potency result in [17], in experiment [18], in experiment [13], in experiment [14] and in experiment [15] was “inactive” in each case. Moreover, the activation in experiment [7] is 0.875% (inactive). For the same compound, the viability change in [8] came to 5.73%.
For `COc1ccc(-c2ccc(N)[n+](CCCC(=O)O)n2)cc1`, the outcome in experiment [1], in experiment [2] and in experiment [9] was inactive. Besides, the Potency result in [3], in experiment [4], in experiment [5], in [6], in [8] and in experiment [10] was “inactive” in each case. In addition, the Potency result in experiment [12], in experiment [17], in [18], in experiment [13], in [14] and in [15] was “inactive” throughout. The activation in experiment [7] was 1% (inactive). Besides, in experiment [8], the viability change is 1.33%.
`Cn1c(=O)c2[nH]c(-c3ccc(S(=O)(=O)O)cc3)nc2n(C)c1=O`: the result in experiment [1], in [2] and in [9] was inactive. The Potency entry in [16], in experiment [4], in experiment [6], in [8], in [10] and in experiment [11] was “inactive” throughout. The Potency result in [12], in [18], in experiment [14] and in experiment [15] was “inactive” in each case. Also, the activation in [7] is 0.938% (inactive). The viability change in experiment [8] was -2.21%.
As to `NCC(O)(CS(=O)(=O)O)c1ccc(Cl)cc1` (stereo not drawn), the result in experiment [1], in experiment [2] and in [9] was inactive. Further, the Potency result in experiment [3], in experiment [4], in experiment [5], in experiment [6], in [8] and in experiment [10] was “inactive” in each case. Also, the Potency entry in [11], in experiment [12], in experiment [17], in [13], in [14] and in experiment [15] was “inactive” each time. Besides, the activation in experiment [7] was 0.25% (inactive). Further, the viability change in experiment [8] came out at 4.12%.
On to `N=C(N)SCCN`, for which the outcome in experiment [1] and in experiment [2] was inactive. The Potency entry in experiment [3], in experiment [4], in experiment [5], in [6], in experiment [8] and in [10] was “inactive” throughout. Also, the Potency result in experiment [11], in [12], in [17], in experiment [18], in [13] and in [14] was “inactive” in each case. Moreover, the Potency entry in experiment [15] was “inactive”. In addition, the activation in experiment [7] was 0.688% (inactive). In addition, the viability change in experiment [8] is 0.333%.
`CCCn1c(=O)c2c(ncn2C)n(CCC)c1=O`: the result in experiment [1], in experiment [2] and in experiment [9] was inactive. Besides, the Potency result in experiment [16], in [4], in experiment [5], in experiment [8], in experiment [10] and in [11] was “inactive” each time. Moreover, the Potency result in experiment [12], in [13], in [14] and in experiment [15] was “inactive” each time. Besides, in experiment [7], the activation is 0.5% (inactive). In addition, the viability change in experiment [8] is 3.43%.
